Screening results deposited in PubChem BioAssay by several laboratories.
aSyn 5UTR inh = MLPCN primary screen, SNCA 5' untranslated region; alpha-synuclein 5'UTR reporter, inhibitor activity; inhibition, % (tested at 7.5 µM); 300,000 compounds, 0.82% hits; in the data active = inhibition above about 60%; inconclusive = no clear call, values can overlap the other calls;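 also: H4 neuroglioblastoma cells stably carrying SNCA 5'UTR luciferase fusion; 0% = DMSO wells and 100% = positive control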
Mdm2-MdmX inh = inhibitors of human Mdm2-MdmX association, primary screen, cell-based, luminescence, split luciferase, SaOS-2, uHTS | Protein Mdm4 (Homo sapiens) + E3 ubiquitin-protein ligase Mdm2 (Homo sapiens), … | SaOS-2 split-luciferase Mdm2/MdmX complementation | inhibition, % at 8 µM | 330,000 compounds, 3% hits;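 active = inhibition of at least 50% at 8 µM in the primary screen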
CSC inhib = cancer stem cell viability inhibitors, primary screen, luminescence. AID 2717, 2010. inhibition, % at 7.5 µM. cancer stem cell-like cells viability. 300,000 compounds, 1.1% hits; in the data active = inhibition above about 75%; inconclusive = no clear call, values can overlap the other calls; tested in HMLE shEcad cells
A1 inh = caspase 3/7 activation in MEF A1-2A-BIM cells, primary screen, A1 inhibitor project, cell-based, luminescence, HTS | 330,000 compounds, 0.066% hits | AID 2462, 2010 | Caspase-Glo 3/7 luminescence, 3 h; percent of clofoctol response, vehicle zero | caspase activation, % (test concentration not listed);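 active = over half of replicate activation scores above 10%, or exactly half above 10 with the replicate mean above 10; inconclusive = replicate mean below 10 yet half the replicates above 10; inactive = over half of replicates below 10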
Beta apoptosis = inhibitors of cytokine-induced beta cell apoptosis, primary screen, luminescence; INS-1E cytokine-induced death, ATP luminescence, 48 h; percent of positive-control rescue, neutral wells zero; AID 435005, 2010; protection from apoptosis, % (concentration not given with the values); 300,000 compounds, 0.8% hits;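 active = Every replicate reaches about 75%, or at least half do and their mean reaches it too, limit read from the data; inconclusive = At least half of replicates reach the limit but their mean does not; inactive = Under half of replicates reach the limit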;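 also: 0% = cytokine-treated negative control wells and 100% = positive control rescue; higher means more ATP so stronger rescue from cytokine killing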
Mdm2-MdmX conf = Mdm2-MdmX complex disruptors, retested hits, confirmation, luminescence, single concentration; shares compounds with Mdm2-MdmX inh; Mdm2-MdmX binding, luminescent assay; inhibition, % at 8 µM; 10,000 compounds, 55% hits; AID 489028, 2010; in the data active = inhibition above about 40%
FLuc counter = full-length luciferase signal inhibition, confirmation, counter-screen for Mdm2/MdmX interaction inhibitor project, cell-based, single concentration, SaOS-2. shares compounds with Mdm2-MdmX inh. SaOS-2 full-length luciferase counterscreen, luminescence. 6,200 compounds, 77% hits. AID 504607, 2011. inhibition, % at 8 µM;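 active = mean inhibition at 8 µM reaching about 37%, which flags the compound as non-specific, limit read from the data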;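 also: p53-null SaOS-2 cells with luciferase driven by a doxycycline-inducible promoter; compound on cells about two nights before reading with doxycycline added after day one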
The depositor's hits bear a star; ? = inconclusive; nt = no result given; + = active, no number. Most compounds without a hit are left out; they make up all but 4.1% or so of the library.

SMILES	aSyn 5UTR inh	Mdm2-MdmX inh	CSC inhib	A1 inh	Beta apoptosis	Mdm2-MdmX conf	FLuc counter
CC(=O)Cn1cnc2c(cnn2-c2ccc(C)c(C)c2)c1=O	-106	-48	2	0	-3	nt	nt
Cc1ccc(-n2nc3c(N4CCC(C(=O)NCCc5ccccc5C)CC4)nnc(C)c3c2C)cc1	72*	98*	83*	-1	62	43*	53*
Cc1cccc(N(C)S(=O)(=O)c2c[nH]c3ccc([N+](=O)[O-])cc23)c1	8	26	nt	nt	nt	nt	nt
COCCCNS(=O)(=O)c1cc2c3c(c1)C(C)C(=O)N3CCC2 (centres undefined)	-11	32	-1	0	-2	nt	nt
CCCC(=O)N1CCN(c2ccc(NC(=O)c3ccc([N+](=O)[O-])o3)cc2)CC1	40	nt	nt	nt	nt	nt	nt
CCOC(=O)N1CCN(C(=O)C(=O)Nc2sc3c(c2C(N)=O)CC(C)(C)OC3)CC1	-13	3	-3	1	-1	nt	nt
CCCCn1c(N)c(N(CC(C)C)C(=O)C(C)SCc2nc3sc(C)c(C)c3c(=O)[nH]2)c(=O)[nH]c1=O (centres undefined)	-2	21	-3	0	-4	nt	nt
CC(=O)NC(c1ccc2ccccc2c1)c1ccc2cccnc2c1O (centres undefined)	57	86*	102*	1	nt	90*	22
Cn1c(=O)[nH]c(=O)c2c1nc(CN1CCN(c3cccc(Cl)c3)CC1)n2Cc1ccccc1Cl	17	73*	53	0	nt	51*	59*
Cc1ccn2c(NC(=O)c3ccccc3)c(-c3ccccc3)nc2c1	-18	-16	-8	0	-5	nt	nt
Cc1ccc2nc(NC(=O)/C=C/c3ccc4c(c3)OCO4)sc2c1	32	78*	49	-1	84*	22	nt
O=S(=O)(O)c1cc(O)c2c(O)c(N=Nc3cc(Cl)ccc3O)c(S(=O)(=O)O)cc2c1	45	36	65	0	50	nt	nt
CCc1ccccc1NC(=O)C1CCN(S(=O)(=O)c2ccc3c(c2)N(C(C)=O)CCO3)CC1	20	18	-18	1	6	nt	nt
CCCCCCCCCCn1ccc(=N)cc1	106*	85*	36	0	116*	90*	51*
COC(=O)c1ccc(CNC(=O)c2ccc(S(=O)(=O)N3CCCC(C)C3)cc2)cc1 (centres undefined)	nt	0	nt	0	5	nt	nt
CN(C)C1CCN(Cc2cc(COCc3ccccc3)c3cccnc3c2O)C1 (centres undefined)	nt	67*	nt	1	77*	71*	33
COc1cc(CNCCc2c[nH]c3ccccc23)ccc1OCc1ccc(F)cc1	19	99*	+	0	31	59*	57*
Cc1nc2ccccc2c2oc(C(=O)N3CCN(c4ccc([N+](=O)[O-])cc4)CC3)cc12	11	86*	-22	-1	10	17	nt
O=C(N[C@@H](Cc1ccccc1)C(=O)OCc1ccccc1)c1nc[nH]c1C(=O)N1CCN(c2ccccc2)CC1	-1	65*	8	0	-3	-15	nt
Cc1c(CCOC(=O)CC23CC4CC(CC(C4)C2)C3)sc[n+]1CC(=O)c1ccccc1	-39	54*	100*	0	26	18	nt
COc1ccc(NC(=O)/C(Cl)=C(/Cl)S(=O)Cc2ccccc2Cl)cn1 (centres undefined)	nt	98*	nt	nt	nt	100*	2
CC(C)c1cc(C(C)C)c(S(=O)(=O)N2c3ccccc3[C@@]3(Br)C[C@H]4C(=O)N[C@@H](Cc5ccccc5)C(=O)N4[C@@H]23)c(C(C)C)c1	13	59*	-20	-1	nt	27	106*
Cc1cc(C(=O)CCC(=O)NCc2ccccc2F)c(C)s1	-18	13	2	1	0	nt	nt
CC(=O)O[C@@H]1C[C@H]2C(C)(C)C(=O)C=C[C@]2(C)[C@H]2CC[C@@]3(C)[C@H](c4ccoc4)OC(=O)[C@H]4O[C@]43[C@@]21C	16	98*	17	0	-19	71*	34
Cc1ccc2[nH]c(C)c(/C=C/c3cc[n+](C)cc3)c2c1	54	74*	15	1	72	67*	54*
SMILES	aSyn 5UTR inh	Mdm2-MdmX inh	CSC inhib	A1 inh	Beta apoptosis	Mdm2-MdmX conf	FLuc counter
COc1ccc(NC(=O)C/C(C)=N/NC(=O)c2ccccn2)c(OC)c1	-107	12	nt	1	-7	nt	nt
CC1(C)OC(=O)C=C[C@]2(C)[C@H]3CC[C@@]4(C)[C@H](c5ccoc5)OC(=O)[C@H]5O[C@]54[C@]3(C)C(=O)C[C@@H]12	nt	9	-2	0	-1	nt	nt
FC(F)(F)c1nnc2c(Sc3ccccc3)nc3ccccc3n12	-103	68*	10	0	-29	23	nt
Cc1ccc(NC(=O)c2nc[nH]c2C(=O)NCCCCCNC(=O)OC(C)(C)C)cc1	nt	31	26	-2	12	nt	nt
CCOCCc1nnc(NC(=O)CCS(=O)(=O)c2ccccc2)s1	-20	39	0	1	-25	nt	nt
COc1ccc(/C=N/NC(=O)CCn2cnc(-c3ccccc3)c2-c2ccccc2)cc1	?	58*	52	0	35	72*	96*
O=C(CC1S/C(=N/N=C/C=C/c2ccccc2)NC1=O)Nc1ccc(Cl)c(Cl)c1 (centres undefined)	-12	63*	8	0	0	12	nt
C[C@H](CO)N1C[C@H](C)[C@@H](CN(C)S(=O)(=O)c2ccccc2)Oc2c(NC(=O)Nc3ccc4c(c3)OCO4)cccc2C1=O	nt	13	nt	-1	-9	nt	nt
COc1ccccc1/C=N/NC(=O)C(=O)Nc1ccccc1OC(F)(F)C(F)F	-7	22	-5	-1	1	nt	nt
CCOC(=O)C(c1ccccc1)C(Nc1ccc(F)cc1)c1ccccn1 (centres undefined)	16	-2	14	0	6	nt	nt
CCn1c2ccccc2c2cc([N+](=O)[O-])ccc21	9	-4	-1	0	0	nt	nt
COc1cccc(C(=O)Oc2cc3c4c(c2)C(C)=CC(C)(C)N4C(=O)C3=O)c1	-6	67*	7	0	37	50*	45*
COc1ccccc1NC(=O)COC(=O)c1cc2ccccc2cc1O	nt	3	nt	-3	-3	nt	nt
CCCCc1ccc(NC(=O)CSc2nc(=O)n(CCN(CC)CC)c3c2CCCC3)cc1	0	87*	4	0	25	54*	62*
O=C(OCC(=O)N1CCOCC1)c1cc(F)c(F)cc1Cl	3	1	-12	-1	-6	nt	nt
COc1ccc(Nc2nc(-c3cccs3)nc3ccccc23)cc1S(=O)(=O)N1CCOCC1	-4	85*	38	1	29	82*	57*
CN1CCN(C(c2ccc(Br)cc2)c2cc(Cl)c3cccnc3c2O)CC1 (centres undefined)	67*	80*	111*	0	73	62*	48*
COc1ccc(Nc2nc(-c3ccccc3F)nc3ccccc23)cc1OC	28	55*	11	0	15	33	nt
CC(=O)Nc1nc(C)c(-c2csc(Nc3cccc([N+](=O)[O-])c3)n2)s1	67*	90*	1	0	13	71*	36
